# Measured values as given in the supplement of paper PMC11001985.
# Unmarked numbers belong to inactive results.
# Compound: C#CCNC(=O)CCSSCCC(=O)NCCc1ccc(C=O)c(C=O)c1
# Experiment: lysine labeling ratio R10:1 (500 µM / 50 µM probe), SILAC-ABPP in living cells; higher = lower intrinsic lysine reactivity toward the probe, active = 2 or less
# Details: HeLa; probe concentrations 500 vs 50 µM
# Procedure, shortened: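 With forward and reverse label swaps, light and heavy SILAC HeLa cells, alive and in PBS at room temperature, were exposed to either 500 µM or 50 µM of an alkyne-tagged lysine probe bearing a disulfide link. After mixing, lysates were clicked to biotin-azide, cut with trypsin, pulled down on neutravidin, freed with DTT, alkylated and analysed on a TIMS-TOF Pro by LC-MS/MS. The per-lysine value R is the median over forward and reverse replicates of the filtered median high-probe/low-probe MS1 peptide ratio. It is capped at 20.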
# Sequence of UniProt P08069 (P08069 whole entry, looked up): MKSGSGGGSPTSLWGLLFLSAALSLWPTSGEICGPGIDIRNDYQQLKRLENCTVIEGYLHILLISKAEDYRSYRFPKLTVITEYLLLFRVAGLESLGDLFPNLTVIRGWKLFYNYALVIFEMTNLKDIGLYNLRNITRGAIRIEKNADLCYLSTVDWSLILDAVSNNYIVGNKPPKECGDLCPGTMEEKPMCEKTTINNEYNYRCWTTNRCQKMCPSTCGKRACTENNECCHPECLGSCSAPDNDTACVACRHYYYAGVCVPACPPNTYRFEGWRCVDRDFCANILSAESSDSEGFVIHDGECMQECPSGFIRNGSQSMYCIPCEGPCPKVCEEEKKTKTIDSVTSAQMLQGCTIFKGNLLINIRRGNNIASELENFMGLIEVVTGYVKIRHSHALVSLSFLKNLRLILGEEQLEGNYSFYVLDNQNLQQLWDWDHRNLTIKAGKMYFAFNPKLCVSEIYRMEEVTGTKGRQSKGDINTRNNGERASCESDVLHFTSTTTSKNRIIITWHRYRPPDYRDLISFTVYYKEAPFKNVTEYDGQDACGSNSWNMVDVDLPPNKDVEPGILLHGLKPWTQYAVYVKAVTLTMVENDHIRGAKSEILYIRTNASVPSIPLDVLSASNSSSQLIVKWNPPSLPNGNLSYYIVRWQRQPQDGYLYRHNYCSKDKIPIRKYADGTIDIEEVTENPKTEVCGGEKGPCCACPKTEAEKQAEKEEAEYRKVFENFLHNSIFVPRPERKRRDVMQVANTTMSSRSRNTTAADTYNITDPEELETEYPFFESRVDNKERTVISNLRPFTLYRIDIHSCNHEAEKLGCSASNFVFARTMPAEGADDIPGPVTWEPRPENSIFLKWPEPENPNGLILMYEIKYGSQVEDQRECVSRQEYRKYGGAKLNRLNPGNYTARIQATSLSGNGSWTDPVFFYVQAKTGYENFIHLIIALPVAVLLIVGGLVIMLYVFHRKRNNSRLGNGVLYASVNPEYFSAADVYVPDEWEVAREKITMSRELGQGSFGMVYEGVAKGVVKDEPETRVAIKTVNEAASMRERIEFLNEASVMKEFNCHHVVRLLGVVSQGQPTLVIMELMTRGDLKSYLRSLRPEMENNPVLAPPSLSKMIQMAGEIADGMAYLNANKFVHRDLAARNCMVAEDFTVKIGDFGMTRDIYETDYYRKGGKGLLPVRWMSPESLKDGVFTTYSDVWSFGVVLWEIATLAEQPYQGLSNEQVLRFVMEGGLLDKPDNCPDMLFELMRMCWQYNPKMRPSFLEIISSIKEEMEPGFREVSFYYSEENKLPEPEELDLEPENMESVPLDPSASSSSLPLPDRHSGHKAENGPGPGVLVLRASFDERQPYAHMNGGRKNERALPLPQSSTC
# Sequence of UniProt Q6YHK3 (Q6YHK3 whole entry): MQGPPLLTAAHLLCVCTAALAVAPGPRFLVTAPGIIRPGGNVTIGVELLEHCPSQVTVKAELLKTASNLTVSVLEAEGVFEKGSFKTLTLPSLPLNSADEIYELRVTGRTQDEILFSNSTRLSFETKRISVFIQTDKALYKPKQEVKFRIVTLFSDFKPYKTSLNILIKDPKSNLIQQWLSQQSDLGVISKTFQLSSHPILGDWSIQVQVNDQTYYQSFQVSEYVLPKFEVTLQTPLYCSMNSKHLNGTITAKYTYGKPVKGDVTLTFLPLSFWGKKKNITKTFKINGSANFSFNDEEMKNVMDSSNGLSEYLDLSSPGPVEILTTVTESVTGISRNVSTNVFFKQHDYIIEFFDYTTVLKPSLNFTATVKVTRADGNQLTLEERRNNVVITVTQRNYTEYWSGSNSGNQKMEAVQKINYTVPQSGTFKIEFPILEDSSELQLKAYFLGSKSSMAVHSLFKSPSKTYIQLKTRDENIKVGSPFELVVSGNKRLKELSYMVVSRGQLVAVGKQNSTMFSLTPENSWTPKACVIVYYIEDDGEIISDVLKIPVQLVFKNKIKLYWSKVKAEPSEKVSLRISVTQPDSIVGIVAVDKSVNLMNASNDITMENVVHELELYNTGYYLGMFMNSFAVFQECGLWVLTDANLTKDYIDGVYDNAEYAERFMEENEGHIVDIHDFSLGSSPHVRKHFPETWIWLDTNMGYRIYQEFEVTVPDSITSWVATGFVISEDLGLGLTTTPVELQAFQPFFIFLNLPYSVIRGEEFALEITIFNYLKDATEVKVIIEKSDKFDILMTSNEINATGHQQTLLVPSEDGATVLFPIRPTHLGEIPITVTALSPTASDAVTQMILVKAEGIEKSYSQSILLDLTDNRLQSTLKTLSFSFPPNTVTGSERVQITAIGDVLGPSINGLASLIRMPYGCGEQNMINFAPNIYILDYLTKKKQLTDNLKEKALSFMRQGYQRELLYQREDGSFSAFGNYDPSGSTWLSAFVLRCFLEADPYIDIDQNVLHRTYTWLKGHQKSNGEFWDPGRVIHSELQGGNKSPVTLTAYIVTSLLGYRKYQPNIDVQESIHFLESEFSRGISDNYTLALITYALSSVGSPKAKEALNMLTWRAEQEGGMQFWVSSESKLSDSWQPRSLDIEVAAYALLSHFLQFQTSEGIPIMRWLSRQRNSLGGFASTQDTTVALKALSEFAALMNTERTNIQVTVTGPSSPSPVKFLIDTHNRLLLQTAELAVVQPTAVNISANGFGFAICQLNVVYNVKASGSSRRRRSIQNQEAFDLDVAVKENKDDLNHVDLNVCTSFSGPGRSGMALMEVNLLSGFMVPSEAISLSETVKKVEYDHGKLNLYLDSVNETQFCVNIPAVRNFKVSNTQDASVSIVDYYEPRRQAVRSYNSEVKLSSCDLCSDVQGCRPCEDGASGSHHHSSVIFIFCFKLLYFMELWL
# Sequence of UniProt P08727 (P08727 whole entry): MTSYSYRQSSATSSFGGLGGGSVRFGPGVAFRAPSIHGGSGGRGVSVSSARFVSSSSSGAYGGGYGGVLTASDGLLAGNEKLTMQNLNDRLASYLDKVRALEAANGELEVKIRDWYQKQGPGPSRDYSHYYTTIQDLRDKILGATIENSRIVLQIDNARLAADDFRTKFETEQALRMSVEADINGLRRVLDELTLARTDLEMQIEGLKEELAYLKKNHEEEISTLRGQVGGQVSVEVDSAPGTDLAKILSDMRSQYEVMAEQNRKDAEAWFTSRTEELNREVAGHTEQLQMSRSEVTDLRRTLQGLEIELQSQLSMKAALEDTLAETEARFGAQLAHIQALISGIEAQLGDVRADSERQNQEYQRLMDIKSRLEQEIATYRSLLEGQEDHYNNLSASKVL
# Sequence of UniProt P11233 (P11233 whole entry): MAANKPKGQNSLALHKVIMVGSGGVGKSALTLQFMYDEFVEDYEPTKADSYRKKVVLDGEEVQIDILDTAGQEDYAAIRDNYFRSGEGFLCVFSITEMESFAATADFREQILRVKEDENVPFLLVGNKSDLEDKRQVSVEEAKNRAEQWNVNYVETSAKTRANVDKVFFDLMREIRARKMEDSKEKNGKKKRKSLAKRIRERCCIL
# Sequence of UniProt P19827 (P19827 whole entry): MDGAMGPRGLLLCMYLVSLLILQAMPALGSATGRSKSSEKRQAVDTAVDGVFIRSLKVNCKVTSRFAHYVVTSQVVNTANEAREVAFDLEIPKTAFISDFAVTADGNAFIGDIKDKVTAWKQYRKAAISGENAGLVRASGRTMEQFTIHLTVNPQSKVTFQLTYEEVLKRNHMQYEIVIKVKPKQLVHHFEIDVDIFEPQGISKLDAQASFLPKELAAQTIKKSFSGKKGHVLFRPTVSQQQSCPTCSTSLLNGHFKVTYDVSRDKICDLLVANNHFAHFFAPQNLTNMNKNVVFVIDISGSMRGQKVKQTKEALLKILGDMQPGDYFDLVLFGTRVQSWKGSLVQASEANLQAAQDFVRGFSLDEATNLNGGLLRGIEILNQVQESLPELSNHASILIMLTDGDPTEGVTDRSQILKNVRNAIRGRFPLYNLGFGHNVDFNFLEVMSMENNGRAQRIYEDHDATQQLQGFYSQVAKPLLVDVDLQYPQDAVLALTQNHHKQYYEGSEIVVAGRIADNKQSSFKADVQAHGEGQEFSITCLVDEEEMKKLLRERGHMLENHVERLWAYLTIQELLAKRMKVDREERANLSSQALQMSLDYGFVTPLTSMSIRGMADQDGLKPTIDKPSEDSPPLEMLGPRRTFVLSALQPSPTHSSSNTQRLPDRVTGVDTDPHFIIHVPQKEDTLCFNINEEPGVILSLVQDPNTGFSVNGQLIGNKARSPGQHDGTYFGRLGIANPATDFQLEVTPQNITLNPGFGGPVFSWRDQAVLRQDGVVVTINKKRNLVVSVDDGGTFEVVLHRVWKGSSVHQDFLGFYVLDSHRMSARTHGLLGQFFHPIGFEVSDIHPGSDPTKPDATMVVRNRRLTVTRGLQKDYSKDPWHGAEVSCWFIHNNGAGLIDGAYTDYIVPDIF
# Sequence of UniProt P02788 (P02788 whole entry): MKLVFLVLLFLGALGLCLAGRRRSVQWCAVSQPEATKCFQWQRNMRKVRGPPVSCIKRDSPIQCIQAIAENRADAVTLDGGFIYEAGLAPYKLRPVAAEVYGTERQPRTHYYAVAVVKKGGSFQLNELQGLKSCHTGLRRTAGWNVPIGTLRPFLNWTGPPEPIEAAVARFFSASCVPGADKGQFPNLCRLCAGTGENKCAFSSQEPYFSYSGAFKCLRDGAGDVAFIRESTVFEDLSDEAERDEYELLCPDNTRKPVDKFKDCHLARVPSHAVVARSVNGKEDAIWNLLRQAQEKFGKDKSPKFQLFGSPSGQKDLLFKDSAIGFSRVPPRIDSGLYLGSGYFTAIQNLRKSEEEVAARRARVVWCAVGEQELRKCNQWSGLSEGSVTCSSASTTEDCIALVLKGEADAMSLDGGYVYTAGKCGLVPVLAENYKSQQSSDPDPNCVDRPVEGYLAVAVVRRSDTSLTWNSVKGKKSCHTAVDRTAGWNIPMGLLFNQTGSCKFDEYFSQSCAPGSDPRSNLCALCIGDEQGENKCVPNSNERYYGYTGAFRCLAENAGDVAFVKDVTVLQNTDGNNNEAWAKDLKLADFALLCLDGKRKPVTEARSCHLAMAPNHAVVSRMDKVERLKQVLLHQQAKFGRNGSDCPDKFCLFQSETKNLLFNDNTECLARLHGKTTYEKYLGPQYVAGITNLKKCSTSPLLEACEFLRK
row,Target,lysine labeling ratio R10:1
1,ADAM9 (lysine site: K368) (UniProt Q13443),3.66
2,RALA (lysine site: K143) (UniProt P11233),2.44
3,HNRNPM (lysine site: K242) (UniProt P52272),1.67 (active)
4,FN1 (lysine site: K149) (UniProt P02751),1.99 (active)
5,LTF (lysine site: K476) (UniProt P02788),0.862 (active)
6,HSPA9 (lysine site: K567) (UniProt P38646),2.96
7,GAS1 (lysine site: K140) (UniProt P54826),3.54
8,ITGAV (lysine site: K400) (UniProt P06756),0.958 (active)
9,TPI1 (lysine site: K188) (UniProt P60174),4.28
10,DDX5 (lysine site: K470) (UniProt P17844),4.7
11,TMEM30A (lysine site: K155) (UniProt Q9NV96),2.09
12,IQGAP1 (lysine site: K856) (UniProt P46940),1.47 (active)
13,PPL (lysine site: K1339) (UniProt O60437),1.34 (active)
14,CD109 (lysine site: K952) (UniProt Q6YHK3),0.643 (active)
15,HSPD1 (lysine site: K250) (UniProt P10809),2.65
16,TLN1 (lysine site: K687) (UniProt Q9Y490),3.61
17,UniProt P48047 (lysine site: K60),2.17
18,CCT3 (lysine site: K222) (UniProt P49368),2.19
19,KPNB1 (lysine site: K867) (UniProt Q14974),1.36 (active)
20,FLNB (lysine site: K1221) (UniProt O75369),3.74

row,Target,lysine labeling ratio R10:1
1,IGF1R (lysine site: K598) (UniProt P08069),5.67
2,HSPE1 (lysine site: K99) (UniProt P61604),4.89
3,LMO7 (lysine site: K1264) (UniProt Q8WWI1),4.64
4,EDIL3 (lysine site: K431) (UniProt O43854),1.29 (active)
5,EZR (lysine site: K523) (UniProt P15311),1.87 (active)
6,UniProt P08727 (lysine site: K216),7.74
7,ITIH1 (lysine site: K125) (UniProt P19827),4.42
8,IGF1R (lysine site: K502) (UniProt P08069),2.64
9,GALNT7 (lysine site: K624) (UniProt Q86SF2),1.81 (active)
10,SLC39A10 (lysine site: K66) (UniProt Q9ULF5),0.9 (active)
11,UniProt Q99500 (lysine site: K27),1.9 (active)
12,IGF2R (lysine site: K1924) (UniProt P11717),3.04
13,UniProt P46781 (lysine site: K180),2.7
14,UniProt Q15149 (lysine site: K2037),1.95 (active)
15,LMAN1 (lysine site: K87) (UniProt P49257),3.85
16,NUCB1 (lysine site: K177) (UniProt Q02818),1.71 (active)
17,CD109 (lysine site: K573) (UniProt Q6YHK3),2.8
18,UniProt O95084 (lysine site: K189),2.74
19,PLXNB2 (lysine site: K1121) (UniProt O15031),0.81 (active)
20,UniProt P14618 (lysine site: K66),1.62 (active)
